# Assay results reported in PubChem BioAssay (EPA / NIEHS).
# Inconclusive results are not listed. The source made the active and inactive calls. Rule for the calls, unless noted: active = hit-call score of the fitted dose curve at least 0.9, where 1 is the maximum; inactive = score below 0.9.
# How the values were obtained:
# [1] = biological target: Bile acid receptor (Homo sapiens) (UniProt Q96RI1); assay: ATG_FXR_TRANS: Attagene TRANS-FACTORIAL HepG2 Assay for Farnesoid X Receptor (FXR) (AID 2282979; active = hit-call score of the fitted dose curve at least 0.9, where 1 is the maximum;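 note: hits raise reporter mRNA above DMSO so AC50 marks FXR activation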); details: HepG2 Attagene TRANS FXR-GAL4 reporter transcription
# Chain of Bile acid receptor (Homo sapiens) (Q96RI1 whole entry, looked up, the tested form may be a part): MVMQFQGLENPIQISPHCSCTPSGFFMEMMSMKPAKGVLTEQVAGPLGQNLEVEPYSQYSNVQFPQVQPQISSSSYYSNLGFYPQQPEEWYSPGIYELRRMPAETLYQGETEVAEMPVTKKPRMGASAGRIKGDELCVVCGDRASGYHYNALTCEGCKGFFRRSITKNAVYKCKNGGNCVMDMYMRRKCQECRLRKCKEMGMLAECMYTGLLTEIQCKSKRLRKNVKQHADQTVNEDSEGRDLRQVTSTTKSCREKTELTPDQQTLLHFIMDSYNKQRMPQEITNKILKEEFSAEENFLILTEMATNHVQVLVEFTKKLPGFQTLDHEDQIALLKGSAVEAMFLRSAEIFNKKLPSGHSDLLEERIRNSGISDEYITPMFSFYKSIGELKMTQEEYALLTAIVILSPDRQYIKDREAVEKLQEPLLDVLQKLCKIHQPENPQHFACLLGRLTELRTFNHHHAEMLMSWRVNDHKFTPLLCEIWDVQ
# Procedure, shortened: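 Read-out: fluorescent reporter transcripts quantified by capillary electrophoresis after RT-PCR of total RNA. Source cells were HepG2 transiently carrying chimeric NR-GAL4 plus GAL4-UAS reporter units, dosed 24 h. Activity fitted upward relative to DMSO baseline.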
# [2] = biological target: Oxysterols receptor LXR-alpha (Homo sapiens) (UniProt Q13133); assay: ATG_LXRa_TRANS: Attagene TRANS-FACTORIAL HepG2 Assay for human Liver X Receptor alpha (LXRa) (AID 2282980; active = hit-call score of the fitted dose curve at least 0.9, where 1 is the maximum); details: HepG2 Attagene TRANS reporter, LXRa transactivation
# Chain of Oxysterols receptor LXR-alpha (Homo sapiens) (Q13133 whole entry, looked up, the tested form may be a part): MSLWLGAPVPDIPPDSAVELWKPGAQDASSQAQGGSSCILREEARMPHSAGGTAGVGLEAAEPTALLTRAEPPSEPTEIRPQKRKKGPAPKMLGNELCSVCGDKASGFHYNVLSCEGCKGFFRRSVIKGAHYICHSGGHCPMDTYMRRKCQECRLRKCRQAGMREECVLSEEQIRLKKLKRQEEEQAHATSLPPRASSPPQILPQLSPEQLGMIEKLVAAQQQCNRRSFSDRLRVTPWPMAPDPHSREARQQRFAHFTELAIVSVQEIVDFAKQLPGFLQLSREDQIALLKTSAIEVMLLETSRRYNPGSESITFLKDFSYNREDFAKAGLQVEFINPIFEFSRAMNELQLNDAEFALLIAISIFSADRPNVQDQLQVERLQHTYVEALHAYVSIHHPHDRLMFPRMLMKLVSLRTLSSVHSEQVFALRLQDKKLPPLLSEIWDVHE
# Procedure, shortened: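 Read-out: reporter transcript levels by RT-PCR plus capillary electrophoresis, fluorescence intensity. Transiently transfected HepG2, exogenous NR-GAL4 chimera, GAL4-UAS reporters; 24 h compound exposure. Activity = increase over DMSO negative control.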
# [3] = biological target: Oxysterols receptor LXR-beta (Homo sapiens) (UniProt P55055); assay: ATG_LXRb_TRANS: Attagene TRANS-FACTORIAL HepG2 Assay for human Liver X Receptor beta (LXRb) (AID 2282981; active = hit-call score of the fitted dose curve at least 0.9, where 1 is the maximum); details: HepG2 Attagene TRANS GAL4-LXRb reporter, mRNA
# Chain of Oxysterols receptor LXR-beta (Homo sapiens) (P55055 whole entry, looked up, the tested form may be a part): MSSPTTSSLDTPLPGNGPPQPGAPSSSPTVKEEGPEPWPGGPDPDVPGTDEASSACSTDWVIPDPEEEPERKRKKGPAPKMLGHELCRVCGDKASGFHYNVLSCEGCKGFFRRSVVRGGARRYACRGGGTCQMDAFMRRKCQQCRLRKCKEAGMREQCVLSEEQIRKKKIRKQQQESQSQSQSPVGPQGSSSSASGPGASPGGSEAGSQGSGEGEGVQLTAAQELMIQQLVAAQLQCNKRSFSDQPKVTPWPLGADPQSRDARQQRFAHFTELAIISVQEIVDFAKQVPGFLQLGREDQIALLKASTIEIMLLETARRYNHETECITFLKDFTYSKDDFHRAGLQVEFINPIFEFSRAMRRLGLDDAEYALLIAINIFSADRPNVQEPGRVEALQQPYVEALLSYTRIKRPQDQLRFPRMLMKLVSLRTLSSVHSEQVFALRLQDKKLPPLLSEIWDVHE
# Procedure, shortened: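 After 24 h chemical treatment of transfected HepG2 cells carrying exogenous NR-Gal4 chimeras, reporter mRNA was quantified by fluorescent RT-PCR and capillary electrophoresis; activity taken as increase over DMSO controls.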
# [4] = biological target: Nuclear receptor subfamily 4 group A member 2 (Homo sapiens) (UniProt P43354); assay: ATG_NURR1_TRANS: Attagene TRANS-FACTORIAL HepG2 Assay for human Nuclear Receptor Related Protein 1 (NURR1) (AID 2282985; active = hit-call score of the fitted dose curve at least 0.9, where 1 is the maximum); details: HepG2 Attagene TRANS reporter, mRNA readout
# Chain of Nuclear receptor subfamily 4 group A member 2 (Homo sapiens) (P43354 whole entry, looked up, the tested form may be a part): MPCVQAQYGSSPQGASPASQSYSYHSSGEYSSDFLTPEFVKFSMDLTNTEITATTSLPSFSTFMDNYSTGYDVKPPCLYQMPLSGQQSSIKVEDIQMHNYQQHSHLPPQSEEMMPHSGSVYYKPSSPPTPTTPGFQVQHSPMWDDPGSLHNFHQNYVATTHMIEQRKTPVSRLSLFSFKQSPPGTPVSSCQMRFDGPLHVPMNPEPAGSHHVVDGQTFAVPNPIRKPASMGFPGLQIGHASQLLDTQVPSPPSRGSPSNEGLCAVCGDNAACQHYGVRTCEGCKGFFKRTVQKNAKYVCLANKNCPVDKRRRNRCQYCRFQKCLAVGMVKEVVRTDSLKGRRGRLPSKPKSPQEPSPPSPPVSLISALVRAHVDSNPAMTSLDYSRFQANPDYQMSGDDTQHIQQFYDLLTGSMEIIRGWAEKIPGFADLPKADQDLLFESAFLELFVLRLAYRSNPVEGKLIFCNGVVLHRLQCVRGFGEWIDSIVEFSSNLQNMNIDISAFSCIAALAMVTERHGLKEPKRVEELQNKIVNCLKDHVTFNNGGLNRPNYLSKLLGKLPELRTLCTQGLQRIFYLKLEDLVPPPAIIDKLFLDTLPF
# Procedure, shortened: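 Reporter transcript induction, measured by RT-PCR with fluorescent labelling, HpaI digestion and capillary electrophoresis, after 24 hr dosing of human HepG2 cells transiently expressing an exogenous NR-Gal4 fusion with GAL4-UAS-driven reporters; DMSO as baseline.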
# [5] = biological target: Transcriptional activator Myb (Homo sapiens) (UniProt P10242); assay: ATG_Myb_CIS: Attagene CIS-FACTORIAL HepG2 Assay for human Myeloblastosis (Myb) Proto-Oncogene Transcription Factor (AID 2282986); details: HepG2 Attagene CIS-FACTORIAL Myb reporter transcription; actives raise or lower the signal
# Chain of Transcriptional activator Myb (Homo sapiens) (P10242 whole entry, looked up): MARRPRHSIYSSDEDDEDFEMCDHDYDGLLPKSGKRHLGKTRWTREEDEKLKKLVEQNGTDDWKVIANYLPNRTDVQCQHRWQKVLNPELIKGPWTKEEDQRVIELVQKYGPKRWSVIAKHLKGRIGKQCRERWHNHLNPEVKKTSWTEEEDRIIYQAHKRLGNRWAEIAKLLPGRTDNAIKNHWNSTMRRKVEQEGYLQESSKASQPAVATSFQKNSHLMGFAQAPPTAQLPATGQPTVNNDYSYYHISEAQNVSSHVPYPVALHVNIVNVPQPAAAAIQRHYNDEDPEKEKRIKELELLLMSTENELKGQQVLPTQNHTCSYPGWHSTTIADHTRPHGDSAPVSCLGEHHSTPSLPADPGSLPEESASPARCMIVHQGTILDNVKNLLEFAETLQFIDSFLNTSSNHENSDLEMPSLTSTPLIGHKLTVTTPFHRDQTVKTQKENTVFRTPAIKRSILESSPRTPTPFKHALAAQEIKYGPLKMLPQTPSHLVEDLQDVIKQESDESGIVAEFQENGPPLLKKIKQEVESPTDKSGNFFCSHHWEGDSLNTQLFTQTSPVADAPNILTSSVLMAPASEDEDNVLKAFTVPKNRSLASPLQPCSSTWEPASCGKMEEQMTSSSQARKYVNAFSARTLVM
# Procedure, shortened: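 Reporter transcript levels, quantified by fluorescent RT-PCR and capillary electrophoresis, serve as the read-out. Transfected HepG2 cells carrying cis-promoter reporter units are dosed for 24 hours, and curves are fitted bidirectionally against DMSO controls.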
# [6] = biological target: Nuclear respiratory factor 1 (Homo sapiens) (UniProt Q16656); assay: ATG_NRF1_CIS: Attagene CIS-FACTORIAL HepG2 Assay for human Nuclear Respiratory Factor 1 (NRF1) Orphan Gene (AID 2282987); details: HepG2 NRF1 cis-element reporter, Attagene multiplex; actives raise or lower the signal
# Chain of Nuclear respiratory factor 1 (Homo sapiens) (Q16656 whole entry, looked up): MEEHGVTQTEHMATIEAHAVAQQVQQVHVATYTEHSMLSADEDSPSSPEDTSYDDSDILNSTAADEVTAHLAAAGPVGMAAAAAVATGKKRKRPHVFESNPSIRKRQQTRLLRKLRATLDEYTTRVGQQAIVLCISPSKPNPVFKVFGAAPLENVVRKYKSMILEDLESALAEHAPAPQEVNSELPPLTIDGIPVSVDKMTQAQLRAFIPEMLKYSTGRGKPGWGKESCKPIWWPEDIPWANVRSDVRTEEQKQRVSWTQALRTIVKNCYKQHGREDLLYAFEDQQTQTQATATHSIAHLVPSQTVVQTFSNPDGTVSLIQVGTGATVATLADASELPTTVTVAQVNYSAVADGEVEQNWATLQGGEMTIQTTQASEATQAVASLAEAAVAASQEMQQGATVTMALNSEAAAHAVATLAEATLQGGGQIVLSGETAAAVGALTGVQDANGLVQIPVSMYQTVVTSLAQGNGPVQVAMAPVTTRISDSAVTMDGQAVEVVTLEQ
# Procedure, shortened: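 Multiplexed cis-reporter assay, HepG2 cells, 24 h treatment. Total RNA → oligo(dT) RT → PCR with reporter-specific primers → 6-FAM primer extension → HpaI cut → CE. Bidirectional fit vs DMSO.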
# [7] = ATG_NFI_CIS: Attagene CIS-FACTORIAL HepG2 Assay for human Nuclear Factor I (NFI) (AID 2282989); details: HepG2 cis-regulatory reporter, NFI response element transcription; actives raise or lower the signal
# Procedure, shortened: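 Read-out: reporter mRNA via RT-PCR plus capillary electrophoresis with fluorescence detection. Transiently transfected HepG2 (endogenous TF activity on cis promoters), 24 h compound exposure; gain or loss of signal fitted against DMSO.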
# [8] = biological target: Myc proto-oncogene protein (Homo sapiens) (UniProt P01106); assay: ATG_Myc_CIS: Attagene CIS-FACTORIAL HepG2 Assay for human Myelocytomatosis (Myc) Proto-Oncogene Transcription Factor (AID 2282990); details: HepG2, Attagene cis-reporter transcription factor activity; actives raise or lower the signal
# Chain of Myc proto-oncogene protein (Homo sapiens) (P01106 whole entry, looked up, the tested form may be a part): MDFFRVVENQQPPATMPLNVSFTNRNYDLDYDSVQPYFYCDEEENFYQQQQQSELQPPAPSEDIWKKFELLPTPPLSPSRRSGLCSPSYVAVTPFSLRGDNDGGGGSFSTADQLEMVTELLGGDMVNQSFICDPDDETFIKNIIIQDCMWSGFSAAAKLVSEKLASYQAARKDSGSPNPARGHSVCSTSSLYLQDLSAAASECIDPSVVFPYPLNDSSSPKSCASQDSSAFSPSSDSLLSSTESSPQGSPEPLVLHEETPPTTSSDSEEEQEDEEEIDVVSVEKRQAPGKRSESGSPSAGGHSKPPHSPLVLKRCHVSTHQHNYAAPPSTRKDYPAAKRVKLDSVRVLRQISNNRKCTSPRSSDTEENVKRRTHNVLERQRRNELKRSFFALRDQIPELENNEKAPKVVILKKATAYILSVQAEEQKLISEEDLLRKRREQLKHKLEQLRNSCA
# Procedure, shortened: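 After 24 h chemical treatment of HepG2 cells carrying multiplexed cis-regulated reporter constructs, reporter transcripts quantified by RT-PCR and capillary electrophoresis of fluorescent fragments. Gain or loss fitted against DMSO baseline.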
# [9] = ATG_NF_kB_CIS: Attagene CIS-FACTORIAL HepG2 Assay for human Nuclear Factor Kappa B (NF-kB) (AID 2282991); details: HepG2 Attagene cis-factorial NF-kB reporter mRNA; actives raise or lower the signal
# Procedure, shortened: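 Transient MRTU transfection of human HepG2 liver cells → 24 h chemical exposure → total RNA, oligo(dT) RT → PCR, 6-FAM primer extension, HpaI digest 2 h 37 C → CE fragment analysis. Bidirectional fitting, DMSO negative control.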
# [10] = ATG_NRF2_ARE_CIS: Attagene CIS-FACTORIAL HepG2 Assay for human Nuclear Factor Erythroid 2 Related Factor 2 (NFR2) response to Antioxidant Response Elements (ARE) (AID 2282992); details: HepG2 Attagene ARE/NRF2 reporter, transcription factor activity; actives raise or lower the signal;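 for AC50: reporter mRNA level measured by RT-PCR and capillary electrophoresis fluorescence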
# Procedure, shortened: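 Endogenous transcription factor activity in human liver HepG2 cells is tracked via a cis-element-driven reporter within a multiplexed set. mRNA induction is read by RT-PCR and capillary electrophoresis after 24 h, with DMSO as baseline.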
# [11] = ATG_Oct_MLP_CIS: Attagene CIS-FACTORIAL HepG2 Assay for human Octamer-Binding Transcription Factor (Oct) (AID 2282993); details: HepG2 Attagene cis-factorial Oct reporter, mRNA; actives raise or lower the signal
# Procedure, shortened: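 Read-out: reporter mRNA via RT-PCR plus capillary electrophoresis of 6-FAM-labelled fragments. Transiently transfected HepG2, 24 h exposure, endogenous TF activity on cis elements. Gain or loss of signal fitted relative to DMSO.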
# [12] = biological target: Cellular tumor antigen p53 (Homo sapiens) (UniProt P04637); assay: ATG_p53_CIS: Attagene CIS-FACTORIAL HepG2 Assay for human p53 Transcription Factor (AID 2282994); details: HepG2 p53 cis-element reporter, Attagene mRNA; actives raise or lower the signal
# Chain of Cellular tumor antigen p53 (Homo sapiens) (P04637 whole entry, looked up, the tested form may be a part): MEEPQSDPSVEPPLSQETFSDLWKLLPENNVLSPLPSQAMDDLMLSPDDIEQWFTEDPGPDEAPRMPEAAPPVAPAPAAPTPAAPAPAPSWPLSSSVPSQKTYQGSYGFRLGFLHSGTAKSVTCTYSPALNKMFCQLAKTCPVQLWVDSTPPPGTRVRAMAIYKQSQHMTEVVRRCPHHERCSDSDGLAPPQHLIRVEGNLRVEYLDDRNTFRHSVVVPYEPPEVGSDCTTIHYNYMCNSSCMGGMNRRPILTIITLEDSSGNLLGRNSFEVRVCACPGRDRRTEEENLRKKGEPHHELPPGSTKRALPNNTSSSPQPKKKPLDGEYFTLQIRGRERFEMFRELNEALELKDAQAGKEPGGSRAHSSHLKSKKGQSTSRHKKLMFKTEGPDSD
# Procedure, shortened: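 Steps: transfect HepG2 with multiplexed cis reporter constructs; dose chemicals 24 h; extract RNA, reverse-transcribe, PCR-amplify reporter sequences; FAM-label, HpaI-digest, resolve fragments by CE. Activity fitted both directions relative to DMSO.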
# [13] = BSK_3C_TissueFactor: BioMAP Diversity Plus: 3C Assay for Tissue Factor Biomarker Activity (AID 2282997); details: BioMAP 3C HUVEC, tissue factor biomarker readout; actives raise or lower the signal
# Procedure, shortened: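 HUVEC, 3C system, 24 h post-dose; Tissue Factor by ELISA; bidirectional fit vs DMSO baseline.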
# [14] = BSK_3C_uPAR: BioMAP Diversity Plus: 3C Assay for Urokinase-type plasminogen activator receptor (uPAR) Biomarker Activity (AID 2282998); details: BioMAP 3C HUVEC, uPAR biomarker ELISA; actives raise or lower the signal
# Procedure, shortened: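 HUVEC primary cells; 24 h post-dose; uPAR by ELISA; gain or loss of signal fitted bidirectionally vs DMSO baseline.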
# [15] = BSK_3C_VCAM1: BioMAP Diversity Plus: 3C Assay for Vascular cell adhesion molecule 1 (VCAM1) Biomarker Activity (AID 2282999); details: BioMAP 3C HUVEC, VCAM1 ELISA, cytokine-stimulated; actives raise or lower the signal
# Procedure, shortened: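 Activity fitted in both directions relative to DMSO, with ELISA measurement of the surface marker on primary HUVEC (3C) at 24 h post-treatment; parallel SRB staining (0.1% SRB, TCA-fixed, 560 nm) flagged overt cytotoxicity.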
# [16] = BSK_4H_Eotaxin3: BioMAP Diversity Plus: 4H Assay for Eotaxin 3 Biomarker Activity (AID 2283000); details: primary human endothelial cells (HUVEC); actives raise or lower the signal;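 for outcome: CCL26 protein level quantified by ELISA in parallel with SRB cytotoxicity check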
# Procedure, shortened: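 Readout is Eotaxin-3 (CCL26) level by ELISA in primary human umbilical vein endothelial cells harvested 24 h after chemical exposure; activity fitted in both directions against DMSO control.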
# [17] = biological target: human Peroxisome Proliferator-activated Receptor alpha (PPARa), PPARA (gene 5465) (UniProt Q07869); assay: ATG_PPARa_TRANS: Attagene TRANS-FACTORIAL HepG2 Assay for human Peroxisome Proliferator-activated Receptor alpha (PPARa) (AID 2283001; active = hit-call score of the fitted dose curve at least 0.9, where 1 is the maximum;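 for AC50: potency for gain of reporter signal over DMSO so agonist or activator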)
# Chain of human Peroxisome Proliferator-activated Receptor alpha (PPARa), PPARA (gene 5465) (Q07869 whole entry, looked up, the tested form may be a part): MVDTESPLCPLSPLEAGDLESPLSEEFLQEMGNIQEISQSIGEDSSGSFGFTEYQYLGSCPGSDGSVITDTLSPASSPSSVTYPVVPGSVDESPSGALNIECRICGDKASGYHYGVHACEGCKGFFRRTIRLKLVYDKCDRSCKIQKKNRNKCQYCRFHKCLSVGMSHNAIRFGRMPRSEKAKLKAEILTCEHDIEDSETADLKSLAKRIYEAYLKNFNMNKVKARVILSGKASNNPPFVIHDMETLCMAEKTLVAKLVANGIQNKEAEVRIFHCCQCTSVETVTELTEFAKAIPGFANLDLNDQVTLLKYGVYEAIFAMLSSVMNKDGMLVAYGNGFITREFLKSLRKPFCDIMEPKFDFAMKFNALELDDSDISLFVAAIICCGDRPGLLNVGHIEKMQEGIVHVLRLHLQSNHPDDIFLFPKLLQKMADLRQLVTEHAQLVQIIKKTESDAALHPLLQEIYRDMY
# Procedure, shortened: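 Reporter transcripts quantified by RT-PCR plus capillary electrophoresis after 24 h treatment, fitted upward relative to DMSO. Cells: human HepG2 transiently carrying multiple GAL4-UAS reporter units driven by NR-Gal4 chimeras.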
# [18] = biological target: human Peroxisome Proliferator-activated Receptor delta (PPARd), PPARD (gene 5467) (UniProt Q03181); assay: ATG_PPARd_TRANS: Attagene TRANS-FACTORIAL HepG2 Assay for human Peroxisome Proliferator-activated Receptor delta (PPARd) (AID 2283002; active = hit-call score of the fitted dose curve at least 0.9, where 1 is the maximum)
# Chain of human Peroxisome Proliferator-activated Receptor delta (PPARd), PPARD (gene 5467) (Q03181 whole entry, looked up, the tested form may be a part): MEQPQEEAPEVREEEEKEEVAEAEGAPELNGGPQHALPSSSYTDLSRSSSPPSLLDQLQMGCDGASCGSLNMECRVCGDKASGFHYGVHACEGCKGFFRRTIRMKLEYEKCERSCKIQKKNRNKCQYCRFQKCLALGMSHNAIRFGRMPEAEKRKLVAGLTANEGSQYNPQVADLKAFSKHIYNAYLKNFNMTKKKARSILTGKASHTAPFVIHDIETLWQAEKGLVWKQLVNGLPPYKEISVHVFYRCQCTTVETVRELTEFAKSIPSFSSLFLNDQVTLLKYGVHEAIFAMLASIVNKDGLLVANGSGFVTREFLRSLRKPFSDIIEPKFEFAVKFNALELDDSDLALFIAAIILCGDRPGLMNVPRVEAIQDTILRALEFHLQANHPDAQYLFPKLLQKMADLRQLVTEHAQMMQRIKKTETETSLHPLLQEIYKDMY
# Procedure, shortened: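 Read-out is induced reporter mRNA, quantified by RT-PCR with fluorescent labelling and capillary electrophoresis after 24 h dosing. Cells are HepG2 transiently carrying multiple GAL4-UAS reporter units driven by exogenous NR-GAL4 chimeras; DMSO serves as baseline.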
# [19] = ATG_M_32_TRANS: Attagene TRANS-FACTORIAL HepG2 Assay for M32 Transcription Factor (Internal Marker) (AID 2282984; active = hit-call score of the fitted dose curve at least 0.9, where 1 is the maximum); details: HepG2 Attagene TRANS M32 internal marker reporter
# Procedure, shortened: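 Internal background reporter in transfected HepG2: after 24 h chemical exposure, RNA reverse-transcribed, reporter cDNA amplified, fluorescently labelled and HpaI-cut, then sized by capillary electrophoresis. Gain of signal fitted against DMSO control.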
structure (smiles),measurement,setting,value
O=C1CCCCCN1,outcome,[1],inactive
same,outcome,[2],inactive
same,outcome,[3],inactive
same,outcome,[4],inactive
same,outcome,[5],inactive
same,outcome,[6],inactive
same,outcome,[7],inactive
same,outcome,[8],inactive
same,outcome,[9],inactive
same,outcome,[10],inactive
same,outcome,[11],inactive
same,outcome,[12],inactive
same,outcome,[13],inactive
same,outcome,[14],inactive
same,outcome,[15],inactive
same,outcome,[16],inactive
same,AC50,[17],3.37 µM (active)
same,outcome,[18],inactive
COC(=O)c1ccccc1O,AC50,[2],25.8 µM (active)
same,AC50,[3],25.5 µM (active)
same,outcome,[19],inactive
same,outcome,[4],inactive
same,outcome,[5],inactive
same,outcome,[6],inactive
same,outcome,[7],inactive
same,outcome,[8],inactive
same,outcome,[9],inactive
same,outcome,[10],inactive
same,AC50,[11],59.6 µM (active)
same,outcome,[12],inactive
same,outcome,[13],inactive
same,outcome,[14],inactive
same,outcome,[15],inactive
same,outcome,[18],inactive
Fc1ccccc1[C@@H](F)COC1CCC(Nc2ncnc3[nH]ncc23)CC1 (stereo not given in full),AC50,[1],25.6 µM (active)
same,outcome,[19],inactive
same,outcome,[4],inactive
same,outcome,[5],inactive
same,AC50,[6],9.56 µM (active)
same,outcome,[7],inactive
same,AC50,[8],25.4 µM (active)
same,outcome,[9],inactive
same,AC50,[10],6.77 µM (active)
same,outcome,[11],inactive
same,outcome,[12],inactive
same,AC50,[13],35.2 µM (active)
same,AC50,[14],15.2 µM (active)
same,outcome,[15],inactive
same,AC50,[16],23.6 µM (active)
same,outcome,[18],inactive
COc1cccc(-c2ccc(/C=C\CN3CCCCCC3)cc2Cl)c1,outcome,[1],inactive
same,outcome,[2],inactive
same,outcome,[3],inactive
same,outcome,[4],inactive
same,outcome,[5],inactive
same,outcome,[6],inactive
same,outcome,[7],inactive
same,outcome,[9],inactive
same,AC50,[10],9.89 µM (active)
same,AC50,[11],11 µM (active)
same,outcome,[12],inactive
same,AC50,[13],31.5 µM (active)
same,AC50,[14],24.3 µM (active)
same,AC50,[15],33.1 µM (active)
same,outcome,[17],inactive
same,outcome,[18],inactive
CC1(C)C(=O)N(Br)C(=O)N1Br,outcome,[1],inactive
same,outcome,[4],inactive
same,outcome,[6],inactive
same,outcome,[7],inactive
same,outcome,[8],inactive
same,AC50,[10],52.4 µM (active)
same,outcome,[11],inactive
same,outcome,[12],inactive
same,outcome,[13],inactive
same,outcome,[14],inactive
same,outcome,[15],inactive
same,outcome,[18],inactive
CCCN(C1CCN(C(=O)C2CCNCC2)CC1)[C@@H]1CCc2ccc(OC)cc2C1,outcome,[2],inactive
same,outcome,[3],inactive
same,outcome,[19],inactive
same,outcome,[4],inactive
same,outcome,[6],inactive
same,outcome,[7],inactive
same,AC50,[9],186 µM (active)
same,AC50,[10],26.2 µM (active)
same,AC50,[11],178 µM (active)
same,AC50,[12],155 µM (active)
same,outcome,[13],inactive
same,outcome,[14],inactive
same,outcome,[15],inactive
same,outcome,[16],inactive
same,AC50,[17],146 µM (active)
same,outcome,[18],inactive
CCOc1cccc(-n2cc(C(=O)N3CCN(c4cc(C(=O)O)c5ccccc5c4)CC3)nc2-c2ccc(C)cc2)c1,outcome,[1],inactive
same,outcome,[19],inactive
same,AC50,[4],45 µM (active)
same,AC50,[5],152 µM (active)
same,AC50,[6],22.7 µM (active)
same,outcome,[7],inactive
same,outcome,[8],inactive
same,outcome,[9],inactive
same,AC50,[10],8.42 µM (active)
same,AC50,[11],25.4 µM (active)
same,outcome,[12],inactive
same,AC50,[13],28.7 µM (active)
same,AC50,[14],13.9 µM (active)
same,AC50,[15],27.9 µM (active)
same,AC50,[16],33.1 µM (active)
same,outcome,[18],inactive
